OTUD3 block: human OTUD3 deubiquitinase inhibition | purified OTUD3, Ub-rhodamine fluorescence, 2 h | 47,000 compounds, 0.7% hits | inhibition, % at 25 µM | AID 1645858
USP8 block: inhibitors of human USP8 deubiquitinase; 47,000 compounds, 4.2% hits; AID 1645853; P40818; inhibition, % at 20 µM; purified USP8, Ub-rhodamine cleavage fluorescence, 30 min
Target sequence (P40818 whole entry, looked up): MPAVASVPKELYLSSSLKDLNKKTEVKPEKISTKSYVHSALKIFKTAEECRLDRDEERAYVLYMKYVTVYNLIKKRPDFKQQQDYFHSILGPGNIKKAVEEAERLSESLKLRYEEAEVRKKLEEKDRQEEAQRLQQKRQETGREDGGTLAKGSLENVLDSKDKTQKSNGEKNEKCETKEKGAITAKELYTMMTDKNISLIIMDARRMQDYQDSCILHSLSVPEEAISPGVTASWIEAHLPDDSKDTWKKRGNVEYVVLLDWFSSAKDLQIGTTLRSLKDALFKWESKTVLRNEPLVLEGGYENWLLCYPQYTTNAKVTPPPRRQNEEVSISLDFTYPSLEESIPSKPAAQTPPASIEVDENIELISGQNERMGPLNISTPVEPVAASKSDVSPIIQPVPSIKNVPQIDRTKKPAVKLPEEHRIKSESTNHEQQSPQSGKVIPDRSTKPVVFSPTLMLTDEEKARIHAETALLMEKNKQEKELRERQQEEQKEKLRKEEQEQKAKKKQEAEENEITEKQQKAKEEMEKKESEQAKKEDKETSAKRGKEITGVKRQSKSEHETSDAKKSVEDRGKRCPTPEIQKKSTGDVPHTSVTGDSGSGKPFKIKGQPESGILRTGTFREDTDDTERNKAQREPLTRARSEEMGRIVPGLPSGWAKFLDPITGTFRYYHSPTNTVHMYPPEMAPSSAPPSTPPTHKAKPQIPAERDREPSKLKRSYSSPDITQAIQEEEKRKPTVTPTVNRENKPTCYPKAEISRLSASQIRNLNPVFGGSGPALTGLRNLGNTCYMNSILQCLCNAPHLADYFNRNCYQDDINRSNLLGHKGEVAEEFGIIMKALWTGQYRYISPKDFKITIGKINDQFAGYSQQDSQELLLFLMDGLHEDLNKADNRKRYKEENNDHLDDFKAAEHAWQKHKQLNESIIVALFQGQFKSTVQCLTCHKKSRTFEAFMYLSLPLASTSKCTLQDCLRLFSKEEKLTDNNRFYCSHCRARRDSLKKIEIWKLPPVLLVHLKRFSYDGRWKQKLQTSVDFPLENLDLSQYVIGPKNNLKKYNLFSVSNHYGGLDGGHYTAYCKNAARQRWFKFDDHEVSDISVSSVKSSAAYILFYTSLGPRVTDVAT
USP28 block: human USP28 deubiquitinase inhibition; Q96RU2; AID 1645857; inhibition, % at 25 µM; 47,000 compounds, 3% hits; purified USP28, Ub-rhodamine cleavage fluorescence, 30 min
USP30 inh: human USP30 deubiquitinase inhibition; Q70CQ3; purified USP30, Ub-rhodamine cleavage fluorescence; inhibition, % at 25 µM; 47,000 compounds, 5.3% hits; AID 1645860
USP17 block: blocks human USP17 ubiquitin-rhodamine cleavage; A8MUK1; purified USP17, Ub-rhodamine cleavage fluorescence, 3 h; inhibition, % at 50 µM; 47,000 compounds, 6.5% hits; AID 1645855
USP10 inh: blocks human USP10 ubiquitin-rhodamine cleavage | inhibition, % at 20 µM | purified USP10, Ub-rhodamine fluorescence, 60 min | AID 1645856 | 47,000 compounds, 1.1% hits
The depositor's hits bear a star. An excerpt weighted towards active compounds, which were near 13% of everything screened. Rule as the data show it: active = inhibition above about 30%; inactive = the rest.

For CNC(=O)N1CCCC1c1nnc(C(=O)Nc2ccc(F)c(F)c2)s1 (centres undefined) the results were OTUD3 block -4.0, USP8 block -149.0, USP28 block 0.1, USP30 inh -20.0, USP17 block -29.3 and USP10 inh -3.2.
Screening CNc1ncc(C(=O)c2ccc(Br)cc2)s1 returned OTUD3 block 4.3, USP8 block 15.9, USP28 block 2.8, USP30 inh 39.2*, USP17 block 47.4* and USP10 inh 1.2.
Cc1nn(CC(=O)NCc2ccccc2F)c2ccccc12 was read as OTUD3 block 13.6, USP8 block 3.7, USP28 block 4.4, USP30 inh 29.2, USP17 block 51.2* and USP10 inh 0.3.
For COc1ccc(C)cc1NC(=O)c1c2c(nc3ccccc13)CCN(Cc1ccccc1)C2 the results were OTUD3 block -28.3, USP8 block 0.1, USP28 block -20.5, USP30 inh -87.6, USP17 block -19.7 and USP10 inh -4.6.
`Cc1cc(Cl)c2c(c1)[C@]1(C(=O)N2)N2CCC[C@H]2[C@@H](C(=O)c2cc3ccccc3o2)[C@]12C(=O)Nc1ccccc12` gave OTUD3 block -17.9, USP8 block 41.1*, USP28 block -18.6, USP30 inh -47.7, USP17 block 63.3* and USP10 inh -5.1.
`COc1ccccc1-c1nc(-c2cn(Cc3ccc(C)cc3)nn2)no1` gave OTUD3 block 7.7, USP8 block 5.5, USP28 block 21.1, USP30 inh 30.2*, USP17 block 8.4 and USP10 inh 12.8.
Screening O=C(Cc1ccc(-c2ccccc2)cc1)Nc1ccccc1F returned OTUD3 block -72.6, USP8 block -9.9, USP28 block -64.4, USP30 inh -254.5, USP17 block -38.6 and USP10 inh -7.1.
`CCc1nc(N)n(CC(=O)N2CCCc3ccccc32)c(=O)c1C` gave OTUD3 block 8.4, USP8 block 21.6, USP28 block 17.8, USP30 inh 53.7*, USP17 block 75.6* and USP10 inh 0.4.
`CC(OC(=O)c1c2c(nc3ccccc13)CCCC2)C(=O)Nc1ccc(Cl)cc1Cl` (centres undefined) gave OTUD3 block -1.0, USP8 block -11.6, USP28 block 4.5, USP30 inh -5.4, USP17 block 30.5* and USP10 inh 0.2.
CN(C(=O)CSc1nnc(-c2cc3ccccc3n2C)o1)c1ccccc1 was read as OTUD3 block 9.7, USP8 block 17.9, USP28 block 9.6, USP30 inh 52.1*, USP17 block 8.1 and USP10 inh 9.4.
For CC(C)c1ccc(NC(=O)COc2nncc3ccccc23)cc1 the results were OTUD3 block 4.4, USP8 block 0.5, USP28 block 11.8, USP30 inh 33.2*, USP17 block 22.0 and USP10 inh 1.5.
`c1cc2c(cc1-c1nnc(C3(c4ccc5c(c4)OCO5)CCOCC3)o1)OCCO2` gave OTUD3 block 3.4, USP8 block -1.3, USP28 block 0.9, USP30 inh 33.3*, USP17 block -4.6 and USP10 inh 4.9.
CC(C)c1ccc(NC(=O)COc2ccc([N+](=O)[O-])cc2)cc1 was read as OTUD3 block 0.1, USP8 block -66.6, USP28 block 12.4, USP30 inh -1.4, USP17 block -14.7 and USP10 inh 9.6.
For COC(=O)c1ccc(C)c(NC(=O)c2nn(Cc3ccccc3)c(=O)c3ccccc23)c1 the results were OTUD3 block 4.9, USP8 block 24.9, USP28 block -1.9, USP30 inh -111.1, USP17 block -3.5 and USP10 inh 5.6.
`Cc1cccc(CN2CCCC(c3nccnc3Nc3cnccn3)C2)n1` (centres undefined) gave OTUD3 block -10.1, USP8 block -18.4, USP28 block -17.4, USP30 inh -62.6, USP17 block -17.6 and USP10 inh -4.7.
O=C(NCc1ccccc1)c1ccc2c(=O)n(-c3ccccc3)c(=O)[nH]c2c1 was read as OTUD3 block 18.1, USP8 block 12.8, USP28 block 16.9, USP30 inh 21.4, USP17 block 66.2* and USP10 inh 16.9.
`Cc1noc2nc(C)n(CC(=O)NCc3cccc(Cl)c3)c(=O)c12` gave OTUD3 block -7.5, USP8 block 17.0, USP28 block 1.5, USP30 inh 5.5, USP17 block 25.8 and USP10 inh -2.8.
O=C(OC1CSc2nc3ccccc3n2C1)c1ccc([N+](=O)[O-])o1 (centres undefined) was read as OTUD3 block 4.6, USP8 block 63.8*, USP28 block -2.0, USP30 inh -61.7, USP17 block 95.9* and USP10 inh 40.3*.
CCc1cc(C2CCCN2C(=O)C23CC4CC(CC(C4)C2)C3)on1 (centres undefined) was read as OTUD3 block 2.9, USP8 block -6.5, USP28 block -4.9, USP30 inh 14.5, USP17 block 5.1 and USP10 inh -0.8.
CCCCOc1ccc(-c2cc3c(N4CCN(C(=O)c5ccco5)CC4)nccn3n2)cc1 was read as OTUD3 block -11.0, USP8 block 7.6, USP28 block -4.5, USP30 inh -35.4, USP17 block 24.0 and USP10 inh -5.9.
For Fc1ccc(Cn2cc(-c3noc(-c4ccccn4)n3)nn2)cc1 the results were OTUD3 block 1.3, USP8 block -79.1, USP28 block 9.1, USP30 inh 1.7, USP17 block -19.1 and USP10 inh -0.3.
`COc1ccc(CCNC(=O)c2ccc(CSc3nc4ccncc4[nH]3)cc2)cc1OC` gave OTUD3 block -10.4, USP8 block 0.7, USP28 block 33.5*, USP30 inh -8.5, USP17 block -17.3 and USP10 inh 1.0.
CCOC(=O)c1ccc(Nc2nnc(C)c(=O)[nH]2)cc1 was read as OTUD3 block -1.4, USP8 block -12.3, USP28 block -2.4, USP30 inh -8.5, USP17 block -1.2 and USP10 inh -0.4.
For O=C(Nc1ccc(S(=O)(=O)c2cccc(C(F)(F)F)c2)cc1)c1ccc(F)cc1 the results were OTUD3 block -7.2, USP8 block -0.5, USP28 block 13.7, USP30 inh 41.2*, USP17 block -3.0 and USP10 inh 13.0.
Screening Cc1ccc(NC(=O)[C@H]2C[C@@H]3C(=O)NC(C)[C@H]2N3Cc2ccccc2)cc1 (some centres undefined) returned OTUD3 block -8.1, USP8 block -0.1, USP28 block -2.8, USP30 inh -5.5, USP17 block -5.8 and USP10 inh -0.9.
`CCOc1cc2[nH]c(=O)n(CC3CCC(C(=O)N4CCC5(CC4)OCCO5)CC3)c(=O)c2cc1OCC` (centres undefined) gave OTUD3 block 6.6, USP8 block 3.9, USP28 block -0.2, USP30 inh 10.8, USP17 block 4.5 and USP10 inh 0.0.
